Potency, activity change, negative = inhibition and activity change, positive = activation data for 19 compounds are collected here from PubChem BioAssay (NCATS).

In experiment [1] the target is Cytochrome P450 2C9 (Homo sapiens) (UniProt P11712). Nature of the experiment: qHTS Assay for Inhibitors and Substrates of Cytochrome P450 2C9 (AID 883). For activity change, negative = inhibition: % is set by controls: 0 for no effect and ±100 for the full control effect. Note: nearly all actives have a fitted effect of over 60% in size. Note: potency is the fitted concentration of half-maximal effect. In outline:
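10nM CYP2C9 + 100uM Luciferin-H (=KM), 25mM KPO4; cpd 10 min 37C; NADPH regen, 60 min 37C; stop/detect with P450 Glo-Buffer 20 min; luminescence. Norm. to 57uM sulphaphenazole as full inhibition.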
Background: Quantitative high-throughput screening tests each substance at several concentrations.

Experiment [2] has as its target Cytochrome P450 3A4 (Homo sapiens) (UniProt P08684). Nature of the experiment: qHTS Assay for Inhibitors and Substrates of Cytochrome P450 3A4 (AID 884). For activity change, negative = inhibition: series mostly up to about 57 µM; % is set by controls: 0 for no effect and ±100 for the full control effect. Note: nearly all actives have a fitted effect of over 50% in size. Note: potency is the fitted concentration of half-maximal effect. In outline: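 Luminescent readout of luciferin produced by CYP3A4 (20 nM) dealkylation of Luciferin-PPXE, 25 uM (its KM). NADPH-driven reaction ran 60 min at RT after 10 min compound preincubation; data scaled to 57 uM ketoconazole as 100% inhibition.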

For experiment [3] the target is unchanged. The experiment is described as follows: qHTS Assay for Activators of Cytochrome P450 3A4 (AID 885). Note: nearly all actives have a fitted effect of over 65% in size. In outline:
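Activators are scored by enhanced luminescence from CYP3A4 conversion of luciferin-PPXE (25uM, equal to KM) to luciferin, after 60 min at RT with an NADPH-regenerating system.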

Experiment [4] addresses Cytochrome P450 2D6 (Homo sapiens) (UniProt P10635). Nature of the experiment: qHTS Assay for Inhibitors and Substrates of Cytochrome P450 2D6 (AID 891).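 Note: luciferin methyl ether substrate demethylated by CYP2D6 with NADPH regeneration; % is set by controls: 0 for no effect and ±100 for the full control effect; nearly all actives have a fitted effect of over 60% in size.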 In outline: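 Luminescent read-out of luciferin formed by 5 nM human CYP2D6 demethylating 30 uM Luciferin-ME EGE (Km level) over 60 min at room temperature after NADPH regeneration addition. Data normalized to full inhibition by 1.43 uM quinidine.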

For experiment [5], the target named is Cytochrome P450 2C19 (Homo sapiens) (UniProt P33261). Nature of the experiment: qHTS Assay for Inhibitors and Substrates of Cytochrome P450 2C19 (AID 899). Note: nearly all actives have a fitted effect of over 60% in size. Note: potency is the fitted concentration of half-maximal effect. The gist of the method: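 Luminescent read-out of luciferin formed from Luciferin-H EGE (10uM, equal to KM). Enzyme 5nM in 50mM KPO4; compound added, 10 min at 37C, then NADPH regenerating system for 60 min at 37C. Full inhibition defined by 57uM ketoconazole.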

Where “and” joins values, the source holds several entries; their conditions need not be identical. Equal values may be shown once. Inconclusive results are not listed. Calls of active or inactive are those of the source. Calls come from the whole dose curve; as a rule, active = well fitted curve in the direction sought with a large enough effect; inconclusive = small, poorly fitted or top-dose-only effect, or another doubt; inactive = no such curve, though single readings can be large; an effect the other way counts as inactive or inconclusive.

Sequence of Cytochrome P450 2C19 (Homo sapiens) (P33261 whole entry, looked up): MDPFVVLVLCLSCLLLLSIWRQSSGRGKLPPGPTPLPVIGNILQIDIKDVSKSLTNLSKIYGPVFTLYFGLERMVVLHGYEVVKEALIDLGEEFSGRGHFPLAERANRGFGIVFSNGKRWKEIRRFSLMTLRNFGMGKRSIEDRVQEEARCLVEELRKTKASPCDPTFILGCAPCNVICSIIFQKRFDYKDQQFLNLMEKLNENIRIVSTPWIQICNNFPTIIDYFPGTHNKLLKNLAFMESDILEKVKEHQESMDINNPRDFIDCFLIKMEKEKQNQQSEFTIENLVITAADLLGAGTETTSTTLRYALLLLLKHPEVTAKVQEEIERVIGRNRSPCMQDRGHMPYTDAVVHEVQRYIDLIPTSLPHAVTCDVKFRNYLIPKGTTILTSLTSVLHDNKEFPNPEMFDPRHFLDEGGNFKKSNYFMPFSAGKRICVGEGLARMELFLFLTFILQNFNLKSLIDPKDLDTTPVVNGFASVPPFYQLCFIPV
Sequence of Cytochrome P450 3A4 (Homo sapiens) (P08684 whole entry, looked up): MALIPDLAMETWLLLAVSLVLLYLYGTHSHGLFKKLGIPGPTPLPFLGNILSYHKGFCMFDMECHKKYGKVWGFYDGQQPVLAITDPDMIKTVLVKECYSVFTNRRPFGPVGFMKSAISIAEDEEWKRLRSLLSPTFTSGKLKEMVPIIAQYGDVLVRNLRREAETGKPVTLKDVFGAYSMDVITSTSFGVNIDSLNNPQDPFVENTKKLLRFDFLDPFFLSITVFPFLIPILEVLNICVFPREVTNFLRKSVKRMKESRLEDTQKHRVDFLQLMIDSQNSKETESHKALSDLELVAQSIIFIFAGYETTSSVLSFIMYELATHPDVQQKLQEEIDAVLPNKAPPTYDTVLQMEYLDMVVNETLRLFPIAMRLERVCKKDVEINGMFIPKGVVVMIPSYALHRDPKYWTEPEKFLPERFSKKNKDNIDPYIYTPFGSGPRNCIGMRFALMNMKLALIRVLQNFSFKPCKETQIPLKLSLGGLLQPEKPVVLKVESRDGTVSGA
Sequence of Cytochrome P450 2D6 (Homo sapiens) (P10635 whole entry, looked up): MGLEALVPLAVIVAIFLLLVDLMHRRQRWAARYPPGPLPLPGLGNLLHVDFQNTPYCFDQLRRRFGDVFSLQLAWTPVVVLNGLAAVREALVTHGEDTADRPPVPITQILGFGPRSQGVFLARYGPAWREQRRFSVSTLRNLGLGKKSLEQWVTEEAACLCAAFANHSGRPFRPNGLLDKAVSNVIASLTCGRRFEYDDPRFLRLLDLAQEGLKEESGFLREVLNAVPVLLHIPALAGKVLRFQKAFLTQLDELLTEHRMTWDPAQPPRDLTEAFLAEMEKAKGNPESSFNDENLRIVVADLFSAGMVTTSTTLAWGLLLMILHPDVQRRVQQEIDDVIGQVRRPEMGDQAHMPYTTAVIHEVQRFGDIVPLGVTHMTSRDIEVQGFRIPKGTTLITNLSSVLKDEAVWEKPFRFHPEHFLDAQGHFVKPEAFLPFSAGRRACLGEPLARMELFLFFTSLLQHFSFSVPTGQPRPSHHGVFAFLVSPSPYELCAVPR
Sequence of Cytochrome P450 2C9 (Homo sapiens) (P11712 whole entry, looked up): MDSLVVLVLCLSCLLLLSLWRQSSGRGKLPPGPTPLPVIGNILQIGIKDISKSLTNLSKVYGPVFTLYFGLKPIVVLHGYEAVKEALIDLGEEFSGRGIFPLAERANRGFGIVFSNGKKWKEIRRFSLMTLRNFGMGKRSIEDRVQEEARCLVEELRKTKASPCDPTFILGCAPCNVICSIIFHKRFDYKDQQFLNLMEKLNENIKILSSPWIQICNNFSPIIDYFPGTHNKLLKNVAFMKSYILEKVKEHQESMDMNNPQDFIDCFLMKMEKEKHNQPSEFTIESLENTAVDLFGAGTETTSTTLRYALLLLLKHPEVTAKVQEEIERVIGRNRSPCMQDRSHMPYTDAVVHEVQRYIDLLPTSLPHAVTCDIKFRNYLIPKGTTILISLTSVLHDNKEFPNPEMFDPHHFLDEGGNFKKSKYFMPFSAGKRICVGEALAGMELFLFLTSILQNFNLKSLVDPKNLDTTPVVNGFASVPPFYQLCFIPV

Consider `COC(=O)C1=C(C)N(Cc2ccccc2)[C@]23O[C@](C(=O)OC)(C(=O)N2C1c1ccccc1)C(c1ccccc1)C3C(=O)c1ccccc1` (some centres not stated), for which the Potency result in experiment [1], in experiment [4] and in experiment [5] was “inactive” in each case. In experiment [2], the activity change, negative = inhibition was -26.7% [at 11.4 µM] (inactive). The activity change, positive = activation in experiment [3] is -32.3% [at 11.4 µM] (inactive).
Turning to `CC1CCC2C(=O)N3C(CCC(C)[C@@H]3c3cccc(N4CCOCC4)c3)C(=O)N2C1c1cccc(N2CCOCC2)c1` (some centres not stated), the Potency result in experiment [1], in experiment [4] and in experiment [5] was “inactive” each time. The Potency in experiment [2] was 3.98 µM (active). Besides, in experiment [3], the activity change, positive = activation is -62.4% [at 11.4 µM] (inactive).
For the compound `COc1ccc(OC2C(O)COC2/C=C/C#Cc2ccc(F)cc2F)cc1` (configuration not stated), the Potency in experiment [1] was 2.51 µM (active); in experiment [2], 3.98 µM (active) and 3.16 µM (active). In experiment [3], the activity change, positive = activation was -91.9% [at 11.4 µM] (inactive) and -66.3% [at 11.4 µM] (inactive). In addition, the Potency entry in experiment [4] and in experiment [5] was “inactive” throughout.
Regarding `COC(=O)C/C=C\[C@@H](C)[C@@H](/C=N\O[C@@H](C)c1cc(-c2c(C)cc(C)cc2C)no1)NS(=O)(=O)c1ccc(C)cc1`, the Potency in experiment [1] is 2.51 µM (active); in experiment [2], 3.16 µM (active); in experiment [5] it was 3.16 µM (active). For the same compound, the activity change, positive = activation in experiment [3] was -103% [at 11.4 µM] (inactive).
Regarding `C=COCC1CN2C(CCC(C)C2c2ccc(Br)cc2)C(=O)O1` (configuration not stated), the Potency result in experiment [1] and in experiment [4] was “inactive” each time. Also, the Potency was 3.16 µM (active) and 794 nM (active) in experiment [2]; 316 nM (active) and 79.4 nM (active) in experiment [5]. Also, the activity change, positive = activation in experiment [3] was -65.3% [at 11.4 µM] (inactive) and -87.4% [at 11.4 µM] (inactive).
In the case of `C=CCc1cccc(C2C(C)CCC3C(=O)N4C(Cc5c([nH]c6ccccc56)C4c4cc(OC)c(OC)c(OC)c4)C(=O)N32)c1` (configuration not stated), the Potency entry in experiment [1] and in experiment [5] was “inactive” in each case. Moreover, the Potency in experiment [2] was 3.98 µM (active). Also, in experiment [3], the activity change, positive = activation was -74.3% [at 11.4 µM] (inactive).
In the case of `COC(=O)C1=C(C)N(Cc2ccccc2)C2=C3C(=O)OCCC3[C@@](O)(C(=O)OC)C(=O)N2C1c1ccccc1` (some centres not stated), the Potency entry in experiment [1], in experiment [4] and in experiment [5] was “inactive” in each case. Moreover, the Potency in experiment [2] is 3.98 µM (active). In experiment [3], the activity change, positive = activation is -61.3% [at 11.4 µM] (inactive).
Regarding `COc1ccc(/C=C/N(CCc2ccc(OC)c(OC)c2)C(=O)c2ccccn2)cc1`, the Potency entry in experiment [1], in experiment [4] and in experiment [5] was “inactive” in each case. In addition, the Potency in experiment [2] was 3.98 µM (active). Also, the activity change, positive = activation in experiment [3] is -97.7% [at 11.4 µM] (inactive).
With `COc1ccc(OC2C=CC(c3ccccc3)OC2CO)c(C(C)(C)C)c1` (configuration not stated), the Potency in experiment [1] is 3.16 µM (active); in experiment [2] it was 0.794 µM (active); in experiment [5], 3.16 µM (active). Further, the activity change, positive = activation in experiment [3] is -79.5% [at 11.4 µM] (inactive). In experiment [4], the Potency entry is “inactive”.
Take `COc1cccc(/C=C/C2=CC3(C)CC2(C)C(c2cccc(OC)c2)CC3=O)c1` (configuration not stated): the Potency in experiment [1] is 3.16 µM (active); in experiment [2] it was 3.98 µM (active); in experiment [5] it was 2 µM (active). Moreover, in experiment [3], the activity change, positive = activation was -78.1% [at 11.4 µM] (inactive).
Turning to `COc1cccc([C@@H]2Oc3ccc(OC)cc3/C(=N/OC[C@@H](C)[C@H](OCc3ccccc3)C(C)C)[C@@H]2O)c1`, the Potency in experiment [1] was 3.98 µM (active); in experiment [2] it was 3.16 µM (active); in experiment [5], 2 µM (active). For the same compound, the activity change, positive = activation in experiment [3] was -89.7% [at 11.4 µM] (inactive).
With `COC(=O)C1=C(C)N(Cc2ccccc2)[C@]23O[C@](C(=O)OC)(C(=O)N2C1c1ccccc1)C1CCOC(=O)C13` (some centres not stated), the Potency entry in experiment [1], in experiment [4] and in experiment [5] was “inactive” each time. In experiment [2], the Potency was 2.51 µM (active). Further, the activity change, positive = activation in experiment [3] is -70.4% [at 11.4 µM] (inactive).
Take `COc1ccc(/C=C/NC(=O)Cc2ccc(OC)c(OC)c2)cc1`: the Potency result in experiment [1], in experiment [4] and in experiment [5] was “inactive” in each case. In experiment [2], the Potency was 3.16 µM (active). The activity change, positive = activation in experiment [3] is -57.1% [at 11.4 µM] (inactive) and -101% [at 11.4 µM] (inactive).
`CCOC(=O)OCC1OC(C#Cc2ccccc2)C=CC1Oc1cccc(N(C)C)c1` (configuration not stated): the Potency in experiment [1] is 2.51 µM (active); in experiment [2], 3.98 µM (active); in experiment [5], 1.58 µM (active). The activity change, positive = activation in experiment [3] was -91.5% [at 11.4 µM] (inactive).
The matching figures for `CCOC(=O)OCC1C=C[C@H](c2cc(-c3ccccc3)ccc2O)C(c2ccc(C(C)=O)cc2)O1` (some centres not stated): 0.316 µM (active), 3.16 µM (active), 3.16 µM (active) and -86.1% [at 11.4 µM] (inactive).
As for `COC(=O)C/C=C\[C@@H](C)[C@@H](/C=N\OC[C@@H]1O[C@H](c2ccccc2)C=C[C@@H]1Oc1ccc(OC)cc1)NS(=O)(=O)c1ccc(C)cc1`, the Potency in experiment [1] is 1.26 µM (active); in experiment [2] it was 5.01 µM (active); in experiment [5], 0.398 µM (active). For the same compound, the activity change, positive = activation in experiment [3] is -96.1% [at 11.4 µM] (inactive).
Consider `C=CCOC(=O)C(C(C)=O)C(NC(=O)OC)c1cccc(C(F)(F)F)c1` (configuration not stated), for which the Potency result in experiment [1] and in experiment [4] was “inactive” each time. Also, the results for the Potency in experiment [2] and in experiment [5] were 1.58 µM (active) and 0.1 µM (active), respectively. Also, the activity change, positive = activation in experiment [3] was -104% [at 11.4 µM] (inactive).
Turning to `COc1ccc(/C=C/N(CCc2ccc(OC)c(OC)c2)C(C)=O)cc1`, the results for the Potency in experiment [1], in experiment [2] and in experiment [5] were 3.16 µM (active), 2 µM (active) and 0.794 µM (active), respectively. Also, in experiment [3], the activity change, positive = activation was -88.6% [at 11.4 µM] (inactive). The Potency entry in experiment [4] is “inactive”.
Turning to `CCN1C(C)=C(C(=O)OC)C(c2ccccc2)N2C(=O)[C@](O)(C(=O)OC)C(c3ccccc3)C(C(=O)c3ccccc3)=C12` (some centres not stated), the Potency entry in experiment [1] and in experiment [5] was “inactive” in each case. In addition, the Potency in experiment [2] is 3.16 µM (active). For the same compound, in experiment [3], the activity change, positive = activation was -65.7% [at 11.4 µM] (inactive).
